Compound activity as filed in PubChem.
MARV entry inh = blocks Marburg virus binding or cell entry. Marburg virus pseudotype entry/binding inhibition, cell-based. Potency, µM (titrated, usually from 49.2 µM), for the others: at the top dose activity change, negative = inhibition, actives largely listed as inhibitors. hit rate 6.5% among 18,000. AID 720532
Lassa entry = inhibitors of Lassa virus binding or entry into cells; Lassa virus pseudotyped entry inhibition, cell-based qHTS; Potency, µM (highest dose often 49.2 µM), without a hit: at the top dose activity change, negative = inhibition, usual class: inhibitors; hit rate 4.1% among 18,000
The depositor's hits bear a star; ? = inconclusive; / = no result given; ! = repeats disagree; [ ] = dose if it differs, or a comment. Only some compounds are listed: those with a hit (about 8.6% of all), similar ones and a draw of the others. The call rests on the fitted dose curve; tested in HEK293 cells. On the % scale 0 is the no-effect control and ±100 the full control effect; potency means the concentration at half of the fitted maximal effect.

SMILES	MARV entry inh	Lassa entry
CC(C)=CCC[C@](C)(O[C@@H]1O[C@H](CO)[C@@H](O)[C@H](O)[C@H]1O)[C@H]1CC[C@]2(C)[C@@H]1[C@H](O)C[C@@H]1[C@@]3(C)CC[C@H](O[C@@H]4O[C@H](CO)[C@@H](O)[C@H](O)[C@H]4O[C@@H]4O[C@H](CO)[C@@H](O)[C@H](O)[C@H]4O)C(C)(C)[C@@H]3[C@@H](O)C[C@]12C	?	-20%
Nc1ccc(O)cc1	50µM*	45µM*
CCOC(=O)CN1C(=O)[C@@]2(CC(C)=CC[C@@H](COc3ccccc3)O2)c2c(Br)cccc21	-35%[8.59 µM]	-28%[8.59 µM]
CN(C)CCNC(=O)Nc1ccc(N(C)c2ccnc(Nc3ccc(CS(C)(=O)=O)cc3)n2)cc1	-45%	60%
Cc1ccc(S(=O)(=O)NC(=O)N[C@@H](C)Cc2ccccc2)cc1	-4%	-11%
CN1C2CCC1CC(OC(=O)C1CCC(C(=O)OC3CC4CCC(C3)N4C)(c3ccccc3)c3ccccc31)C2 (centres undefined)	6.3µM*	?
O=C(NCC1(N2CCCCC2)CCCCC1)c1ccc(-n2cc(NC(=O)c3cccnc3)cn2)cc1	4µM*	-5%
OCc1c[nH]c2ccccc12	32µM*!	32µM*!
CCC(=O)Nc1ccc(C)c(-c2ccc(C(=O)NCC3CC3)cc2)c1	36%	-18%
COc1cccc(-n2ncc3c(NN=Cc4cccc(F)c4)ncnc32)c1	-11%	/
CCCNC(=O)N1C2=NC(C(=O)OC)=C(C(=O)OC)[C@@H]3Nc4ccccc4[C@]23C[C@H]1C(=O)OC	3%[8.59 µM]	31%[8.59 µM]
COc1ccc(COC(=O)NN=C2C[C@@H](O)[C@@H](O)[C@@H]3[C@H]4C(=O)N([C@@H](C)c5ccccc5)C(=O)[C@@H]4CC[C@H]23)cc1	-1%[8.59 µM]	/
Cc1cccc(CN2CCN([C@H]3C[S+](=O)([O-])N[C@H]3COCc3ccccc3)CC2)c1	?	45%
COC(=O)[C@H](C)N1CC=CCOc2c(Cl)cc(Cl)cc2[S+]1(=O)[O-]	-18%	-20%
C[C@@](N)(C(=O)O)c1ccc(S(=O)(=O)O)cc1	11%	4%
C#CCN1C(=O)[C@@]2(CC(C)=CC[C@@H](C)O2)c2ccccc21	16%[8.59 µM]	-24%[8.59 µM]
CC(=O)OC[C@H]1O[C@H](C#CC(C)(C)C)C=C[C@H]1OC(C)=O	16%[8.59 µM]	20%[8.59 µM]
O=C1NCN(c2ccccc2)C12CCN(CCCOc1ccc(F)cc1)CC2	18µM*	16µM*
C[C@H]1CN(c2ccccc2)C(=O)[C@H]1CC(=O)Nc1ccccc1	24%	13%
C=C1C(=O)O[C@@H]2[C@H]3O[C@]3(C)CCC=C(C)CC[C@@H]12	16µM*	22µM*
C=CCN1c2ccccc2[C@]23CCC(=O)N(CCc4ccccn4)C2=NC(C(=O)OC)=C(C(=O)OC)[C@H]13	4%[8.59 µM]	14%[8.59 µM]
O=[S+]1([O-])C[C@H](N2CC[C@@H](O)C2)[C@H](COCc2ccccc2)N1	20%	?
O=C(OCc1cn([C@H]2CN(C(=O)c3cccs3)[C@@H](c3ccc(Cl)cc3)C[C@H]2O)nn1)c1ccccc1	-9%	-12%
C[C@H]1[C@@H](C(=O)N2CCCC2)CC(=O)C(=NOCc2ccccc2)C[C@H]1c1ccccc1	0%[8.59 µM]	/
COC(=O)C1=C(C)N(Cc2ccccc2)C(=S)NC1c1ccccc1 (centres undefined)	6%[8.59 µM]	0%[8.59 µM]
SMILES	MARV entry inh	Lassa entry
COc1ccc(-c2oc3cc(OC)c(OC(C)=O)c(OC)c3c(=O)c2OC)cc1OC(C)=O	1%	0.32µM*
CC(=O)OC[C@H]1O[C@H](CC=NO[C@@H](C)CN2CCCc3nc(C)c(C)cc32)C=C[C@@H]1OC(C)=O	9%[8.59 µM]	-2%[8.59 µM]
O=C(C=Cc1ccccc1)N1CCC[C@H]1CO	43%[8.59 µM]	3%[8.59 µM]
CNC[C@H](O)c1ccc(O)c(O)c1	7.9µM*!	?
C[C@@H]1O[C@@H](OC2CC(O)C3(CO)C4C(CCC3(O)C2)C2(O)CCC(C3=CC(=O)OC3)C2(C)C[C@H]4O)[C@H](O)[C@H](O)[C@H]1O (some centres undefined)	0.22µM*	0.18µM*
C/C(=C(\CCOC(=O)c1ccccc1)SS/C(CCOC(=O)c1ccccc1)=C(/C)N(C=O)Cc1cnc(C)nc1N)N(C=O)Cc1cnc(C)nc1N	-14%	-21%
COc1cc2c(cc1OC)[C@H](C)NCC2	-19%[17.8 µM]	5%[17.8 µM]
CCCC[C@@H](C=O)NC(=O)[C@H](CC(C)C)NC(=O)OCc1ccccc1	?	20µM*
COc1ccc(-c2coc3ncnc(N)c23)cc1	-38%	-18%
COc1ccc([C@]23Cc4cc(OC)c(OC)cc4[C@H](O2)C2=C(CCCC2=O)O3)cc1	6%[8.59 µM]	3%[8.59 µM]
Cc1cccc2c(Nc3ccc4c(c3)OCO4)nc(CN3CCC(N4CCCCC4)CC3)nc12	10µM*	22µM*
Cc1ccc(NC2=CC(=O)c3sc(C)nc3C2=O)cc1	4µM*	3.5µM*
c1ccc2nc(N3CCNCC3)ccc2c1	32µM*!	-10%
CCOC(=O)[C@]12C[C@]3(C)CCN(C(=O)N[C@@H]1c1ccccc1)[C@@H]32	34%[8.59 µM]	-19%[8.59 µM]
COC(=O)C1=C2C=CCCN2C(=O)NC1c1ccccc1 (centres undefined)	-17%[8.59 µM]	-9%[8.59 µM]
COc1cc2c(cc1OC)-c1c(O)c(OC)cc3c1[C@H](C2)N(C)CC3	0%	-8%
COc1cccc(-c2nc3cc4c(cc3cc2CN(C(=O)c2cccs2)C2CC2)CCC4)c1OC	?	13µM*
COc1ccc(O[C@H]2C=C[C@@H](c3ccccc3)O[C@H]2COC(=O)CCC(C)=NO[C@H](C)c2cn([C@H](CO)Cc3ccccc3)nn2)cc1	-9%[8.59 µM]	-11%[8.59 µM]
Cc1ccccc1-c1nc(NC2CCNCC2)c2ccccc2n1	8.9µM*	9%
CCN1C(=S)NC(c2ccccc2)C(C(=O)OC)=C1C (centres undefined)	-2%[8.59 µM]	6%[8.59 µM]
CC/C=C\C/C=C\C/C=C\C/C=C\C/C=C\C/C=C\CCC(=O)O	16%	4%
C[C@]12CC[C@@H]3c4ccc(O)cc4CC[C@H]3[C@@H]1CC[C@@H]2OC(=O)CCC1CCCC1	20%	28µM*!
COc1ccccc1CNc1ncncc1-c1ccccc1CN(C)C	?	-22%
CC(C)CC1C(=O)N(Cc2cn(CCC3OCCCO3)nn2)CCS(=O)(=O)N1Cc1ccc(-c2ccc(F)nc2)cc1 (centres undefined)	?	-9%
COC(=O)/C=C\C(=O)N[C@@H]1CC[C@@]2(O)[C@H]3Cc4ccc(O)c5c4[C@@]2(CCN3CC2CC2)[C@@H]1O5	28µM*	?
SMILES	MARV entry inh	Lassa entry
CN(C)c1ccc(/C=C2\C(=O)Nc3ccccc32)cc1	-25%	14µM*
COC(=O)[C@@]1(C=C2c3ccc(F)cc3[C@@H](OC)[C@@H]2C)[C@@H]2Oc3ccccc3[C@@H]21	-17%[8.59 µM]	1%[8.59 µM]
CCOC(=O)Nc1ccc2c(c1)N(C(=O)CCN1CCOCC1)c1ccccc1S2	18%[17.8 µM]	-12%[17.8 µM]
CCN1C(=O)NC(c2ccccc2)C(C(=O)OC)=C1C (centres undefined)	7%[8.59 µM]	4%[8.59 µM]
COc1ccc([C@]23Cc4ccccc4[C@H](O2)C2=C(CCCC2=O)O3)cc1	57%[8.59 µM]	-4%[8.59 µM]
COc1cccc([C@@H]2Oc3ccc(Br)cc3C(=O)[C@@H]2OC(=O)Nc2ccc(OC(F)F)cc2)c1	39%[8.59 µM]	110%[8.59 µM]
